Laboratory results taken from PubChem BioAssay (NCI).
This is part of a sample that, as a whole, favours compounds with a hit. Of some 79,000 tested, about 15% had one in any assay. Calls of active or inactive are those of the source. Cut-off read from the data, not from the text of the source: active = growth inhibition above about 70%; inactive = the rest.

Experiments:
[1] = NCI Yeast Anticancer Drug Screen. Data for the rad52 strain (AID 147);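 note: 0% = growth of vehicle-treated control cultures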; conditions: S. cerevisiae rad52 mutant growth inhibition, active compounds read high
Summary of the method: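 Read-out: growth inhibition versus vehicle-treated controls. Cells were a DNA repair-deficient yeast strain treated with compounds.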

[2] = NCI Yeast Anticancer Drug Screen. Data for the wt1 strain (AID 149);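 note: 0% = growth of vehicle-treated wt1 cultures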; conditions: S. cerevisiae wt1 strain (SPY 50644) growth inhibition, active compounds read high
Summary of the method: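 Each compound is tested on wt1 yeast and the loss of growth versus vehicle gives the inhibition value.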

[3] = NCI Yeast Anticancer Drug Screen. Data for the rad50EPP+ strain (AID 151);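 note: 0% = growth of vehicle-treated control cultures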; conditions: S. cerevisiae rad50 mutant strain, active compounds read high
Summary of the method: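 Growth inhibition read against vehicle controls in rad50EPP+ yeast, a strain altered in DNA damage repair, after compound exposure.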

[4] = NCI Yeast Anticancer Drug Screen. Data for the mgt1 strain (AID 153); conditions: S. cerevisiae mgt1 mutant growth inhibition, active compounds read high
Summary of the method: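 mgt1 yeast grown with test compound; read-out is growth inhibition versus vehicle-treated cultures.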

[5] = NCI Yeast Anticancer Drug Screen. Data for the rad50 strain (AID 155);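 note: 0% = growth of vehicle-only cultures of the same strain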; conditions: S. cerevisiae rad50 strain growth inhibition, active compounds read high
Summary of the method: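 Vehicle-treated cultures provide the reference for the growth inhibition reported for compound-exposed, repair-deficient yeast.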

[6] = NCI Yeast Anticancer Drug Screen. Data for the mec2-1 strain (AID 157); conditions: S. cerevisiae mec2-1 strain, active compounds read high
Summary of the method: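 Yeast mec2-1 mutant treated with compound. Readout: growth inhibition vs vehicle controls.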

[7] = NCI Yeast Anticancer Drug Screen. Data for the rad14 strain (AID 159);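 note: 0% = growth of vehicle-treated control cultures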; conditions: S. cerevisiae rad14 strain growth inhibition, active compounds read high
Summary of the method: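 Inhibition of growth is reported for a repair-deficient yeast mutant following compound treatment, calculated relative to cultures that received vehicle.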

[8] = NCI Yeast Anticancer Drug Screen. Data for the sgs1 mgt1 strain (AID 161);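 note: 0% = growth of cultures given vehicle only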; conditions: S. cerevisiae sgs1 mgt1 strain, active compounds read high
Summary of the method: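 Test agents were incubated with a DNA-repair-mutant yeast strain. Growth was then read and compared against vehicle-treated controls.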

[9] = NCI Yeast Anticancer Drug Screen. Data for the CLN2oe strain (AID 163);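 note: 0% = growth of vehicle-only control cultures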; conditions: S. cerevisiae CLN2oe strain, active compounds read high
Summary of the method: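 Read-out: yeast growth inhibition, expressed relative to vehicle-only controls. The strain bears an engineered cell-cycle alteration.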

[10] = NCI Yeast Anticancer Drug Screen. Data for the cln2 rad14 strain (AID 165);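 note: 0% = growth equal to vehicle treated cultures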; conditions: S. cerevisiae cln2 rad14 strain, active compounds read high
Summary of the method: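 cln2 rad14 yeast strain; compound exposure; growth inhibition read vs vehicle controls.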

[11] = NCI Yeast Anticancer Drug Screen. Data for the bub3 strain (AID 167); conditions: S. cerevisiae bub3 mutant strain, active compounds read high
Summary of the method: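 Mutant yeast screening strain plus compound; vehicle-treated cultures serve as the 0% inhibition reference.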

[12] = NCI Yeast Anticancer Drug Screen. Data for the wt2 strain (AID 169); conditions: S. cerevisiae wt2 strain growth inhibition, active compounds read high
Summary of the method: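 Read-out: growth inhibition versus vehicle-treated control cultures after compound exposure of the yeast strain.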

[13] = NCI Yeast Anticancer Drug Screen. Data for the sgs1 strain (AID 173);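 note: 0% = growth of vehicle-only control cultures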; conditions: S. cerevisiae sgs1 mutant, active compounds read high
Summary of the method: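 Read-out: yeast growth inhibition relative to vehicle controls, following compound exposure of a strain with a defined DNA repair/cell cycle alteration.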

[14] = NCI Yeast Anticancer Drug Screen. Data for the mlh1 rad18 strain (AID 175); conditions: S. cerevisiae mlh1 rad18 strain growth inhibition, active compounds read high
Summary of the method: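 Yeast w/ defined DNA-repair lesions; compound exposure; growth vs vehicle controls → % inhibition.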

[15] = NCI Yeast Anticancer Drug Screen. Data for the rad18 strain (AID 177); conditions: S. cerevisiae rad18 mutant growth inhibition, active compounds read high
Summary of the method: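 Readout: growth inhibition vs vehicle controls. Cells: genetically altered yeast strain, DNA repair defect.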

[16] = at 5.0 µM (retest, dose inferred, filed as 0.5)
[17] = at 50.0 µM (retest, dose inferred, filed as 5.0)

Measured: growth inhibition

Cc1cccc2c(Cl)c3cccc(C)c3nc12
inactive: [1]; at 1.2 µM 1% | [1]; at 3.7 µM -1% | [1]; at 11.0 µM 8% | [1]; at 33.0 µM 42% | [1]; at 100.0 µM 65% | [2]; at 1.2 µM -2% | [2]; at 3.7 µM -3% | [2]; at 11.0 µM -1% | [2]; at 33.0 µM -1% | [2]; at 100.0 µM 2% | [3]; at 1.2 µM 2% | [3]; at 3.7 µM 5% | [3]; at 11.0 µM 26% | [3]; at 33.0 µM 64% | [3]; at 100.0 µM 61% | [4]; at 1.2 µM -4% | [4]; at 3.7 µM 1% | [4]; at 11.0 µM -7% | [4]; at 33.0 µM 0% | [4]; at 100.0 µM -10% | [5]; at 1.2 µM 1% | [5]; at 3.7 µM 10% | [5]; [16] 13% | [5]; at 11.0 µM 21% | [5]; at 33.0 µM 44% | [5]; at 100.0 µM 62% | [6]; at 1.2 µM -10% | [6]; at 3.7 µM -13% | [6]; [16] 7% | [6]; at 11.0 µM -10% | [6]; at 33.0 µM 1% | [6]; [17] 25% | [6]; at 50.0 µM -15.9% | [6]; at 100.0 µM 6% | [7]; at 1.2 µM -2% | [7]; at 3.7 µM 11% | [7]; at 11.0 µM 4% | [7]; at 33.0 µM 13% | [7]; at 100.0 µM 12% | [8]; [16] -6% | [8]; [17] 58% | [8]; at 50.0 µM -15.8% | [9]; at 1.2 µM -5% | [9]; at 3.7 µM -5% | [9]; at 11.0 µM -7% | [9]; at 33.0 µM -7% | [9]; at 100.0 µM -3% | [10]; [16] -33% | [10]; [17] 10% | [10]; at 50.0 µM 1.65% | [11]; at 1.2 µM -8% | [11]; at 3.7 µM 6% | [11]; [16] 0% | [11]; at 11.0 µM 2% | [11]; at 33.0 µM 1% | [11]; [17] 18% | [11]; at 50.0 µM -28.9% | [11]; at 100.0 µM -17% | [12]; at 1.2 µM -4% | [12]; at 3.7 µM -3% | [12]; at 11.0 µM -2% | [12]; at 33.0 µM 3% | [12]; at 100.0 µM 5% | [13]; at 1.2 µM -3% | [13]; at 3.7 µM -5% | [13]; at 11.0 µM -4% | [13]; at 33.0 µM 2% | [13]; at 100.0 µM 2% | [14]; [16] -16% | [14]; [17] 49% | [14]; at 50.0 µM 10.1% | [15]; at 1.2 µM -3% | [15]; at 3.7 µM -3% | [15]; at 11.0 µM -1% | [15]; at 33.0 µM 6% | [15]; at 100.0 µM 14%
active: [5]; [17] 75% | [5]; at 50.0 µM 75%

O=C(CN(c1ccccc1)c1ccccc1)n1nnc2ccccc21
inactive: [1]; at 1.2 µM 18% | [1]; at 3.7 µM 20% | [1]; at 11.0 µM 14% | [1]; at 33.0 µM 39% | [2]; at 1.2 µM 10% | [2]; at 3.7 µM -11% | [2]; at 11.0 µM -19% | [2]; at 33.0 µM 0% | [3]; at 1.2 µM 15% | [3]; at 3.7 µM 7% | [3]; at 11.0 µM 15% | [3]; at 33.0 µM 42% | [4]; at 1.2 µM 6% | [4]; at 3.7 µM -20% | [4]; at 11.0 µM -10% | [4]; at 33.0 µM 9% | [5]; at 1.2 µM -9% | [5]; at 3.7 µM -7% | [5]; [16] -1% | [5]; at 11.0 µM 14% | [5]; at 33.0 µM 28% | [6]; at 1.2 µM -9% | [6]; at 3.7 µM 0%
active: [1]; at 100.0 µM 85% | [2]; at 100.0 µM 82% | [3]; at 100.0 µM 71% | [4]; at 100.0 µM 88% | [5]; [17] 76% | [5]; at 50.0 µM 74.5% | [5]; at 100.0 µM 84%
